# Source: paper PMC7862700, “An all-to-all approach to the identification of sequence-specific readers for epigenetic DNA modifications on cytosine”
# Legend:
# Assay in all cases: DAPPL (digital affinity profiling via proximity ligation, sequencing); 10 mM Tris-HCl pH 7.5, 50 mM NaCl, 1 mM DTT, 4% glycerol, room temperature, 30 min; GST-TFs on glutathione beads, 16-mer random dsDNA library, 0.1% formaldehyde crosslink after washing; high values mean tight binding
# [1] = target: T1, FEV (Homo sapiens, UniProt Q99581 1-238); details: protein: recombinant; tags: N-terminal GST; dsDNA, one strand shown
# T1 sequence: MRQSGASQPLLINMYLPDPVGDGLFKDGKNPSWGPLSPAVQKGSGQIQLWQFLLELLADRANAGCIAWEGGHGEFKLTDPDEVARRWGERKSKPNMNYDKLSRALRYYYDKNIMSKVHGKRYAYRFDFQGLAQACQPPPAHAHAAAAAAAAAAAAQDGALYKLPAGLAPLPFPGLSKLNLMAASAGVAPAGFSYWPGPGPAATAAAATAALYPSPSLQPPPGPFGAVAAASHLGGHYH
# Method in brief: (§1)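 Sequencing on an Illumina NextSeq500 followed washing, crosslinking with 0.1% formaldehyde, proximity ligation (BsaI/T4 ligase, 1 h, 37 °C) and PCR amplification of pools that had been incubated for 30 min at room temperature with 200 nmole of a random double-stranded 16-mer DNA library in Tris/NaCl/DTT/glycerol buffer. Each pool held DNA-barcoded human transcription factors, expressed in yeast as GST fusions and captured on glutathione beads, plus a tag-only sample. Binding signal is a hexamer's read frequency for a factor divided by its frequency in the tag-only sample.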
# [2] = target: ETV5 (Homo sapiens, UniProt P41161 1-510); details: protein: recombinant; tags: N-terminal GST; dsDNA, one strand shown
# Chain of ETV5 (P41161 whole entry): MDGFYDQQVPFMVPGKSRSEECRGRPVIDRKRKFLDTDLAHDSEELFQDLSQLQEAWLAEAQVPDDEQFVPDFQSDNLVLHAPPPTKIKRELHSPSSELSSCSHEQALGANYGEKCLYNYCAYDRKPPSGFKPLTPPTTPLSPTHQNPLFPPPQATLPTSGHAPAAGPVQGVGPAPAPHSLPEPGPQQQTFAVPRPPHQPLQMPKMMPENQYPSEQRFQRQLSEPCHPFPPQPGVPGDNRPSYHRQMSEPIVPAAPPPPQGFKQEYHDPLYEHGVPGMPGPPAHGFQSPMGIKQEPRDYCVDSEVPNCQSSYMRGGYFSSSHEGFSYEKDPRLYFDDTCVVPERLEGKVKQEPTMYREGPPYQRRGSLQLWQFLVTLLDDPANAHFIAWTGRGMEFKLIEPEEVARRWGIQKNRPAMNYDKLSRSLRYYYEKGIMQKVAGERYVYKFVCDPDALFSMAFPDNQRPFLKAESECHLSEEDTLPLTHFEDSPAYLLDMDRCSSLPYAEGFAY
# Method in brief: as §1
# [3] = target: HSF1 (Homo sapiens, UniProt Q00613 1-529); details: protein: recombinant; tags: N-terminal GST; chain copies: 3; dsDNA, one strand shown
# Chain of HSF1 (Q00613 whole entry): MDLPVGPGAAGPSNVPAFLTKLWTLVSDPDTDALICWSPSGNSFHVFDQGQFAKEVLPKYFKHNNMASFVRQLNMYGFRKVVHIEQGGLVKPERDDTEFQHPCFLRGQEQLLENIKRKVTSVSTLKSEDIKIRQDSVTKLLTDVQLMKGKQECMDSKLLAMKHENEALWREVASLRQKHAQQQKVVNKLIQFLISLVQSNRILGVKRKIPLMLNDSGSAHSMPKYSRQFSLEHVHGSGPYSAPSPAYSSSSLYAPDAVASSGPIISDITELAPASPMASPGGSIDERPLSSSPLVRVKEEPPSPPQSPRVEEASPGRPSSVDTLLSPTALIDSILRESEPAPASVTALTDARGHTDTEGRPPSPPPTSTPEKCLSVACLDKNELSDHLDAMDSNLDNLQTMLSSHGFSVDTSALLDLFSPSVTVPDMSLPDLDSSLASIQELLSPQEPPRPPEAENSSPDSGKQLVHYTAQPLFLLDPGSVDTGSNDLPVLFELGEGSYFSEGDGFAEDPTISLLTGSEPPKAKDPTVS
# Method in brief: as §1
# [4] = target: T2, SPIC (Homo sapiens, UniProt Q8N5J4 1-248); details: protein: recombinant; tags: N-terminal GST; dsDNA, one strand shown
# T2 sequence: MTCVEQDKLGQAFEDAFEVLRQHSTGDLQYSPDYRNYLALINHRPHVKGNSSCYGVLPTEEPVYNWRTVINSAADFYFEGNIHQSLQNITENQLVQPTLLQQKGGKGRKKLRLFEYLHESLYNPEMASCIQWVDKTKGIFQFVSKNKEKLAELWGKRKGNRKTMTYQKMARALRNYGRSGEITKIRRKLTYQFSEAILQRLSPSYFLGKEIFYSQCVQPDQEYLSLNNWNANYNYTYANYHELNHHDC
# Method in brief: as §1
# [5] = target: ELF4 (Homo sapiens, UniProt Q99607 1-663); details: protein: recombinant; tags: N-terminal GST; dsDNA, one strand shown
# Chain of ELF4 (Q99607 whole entry): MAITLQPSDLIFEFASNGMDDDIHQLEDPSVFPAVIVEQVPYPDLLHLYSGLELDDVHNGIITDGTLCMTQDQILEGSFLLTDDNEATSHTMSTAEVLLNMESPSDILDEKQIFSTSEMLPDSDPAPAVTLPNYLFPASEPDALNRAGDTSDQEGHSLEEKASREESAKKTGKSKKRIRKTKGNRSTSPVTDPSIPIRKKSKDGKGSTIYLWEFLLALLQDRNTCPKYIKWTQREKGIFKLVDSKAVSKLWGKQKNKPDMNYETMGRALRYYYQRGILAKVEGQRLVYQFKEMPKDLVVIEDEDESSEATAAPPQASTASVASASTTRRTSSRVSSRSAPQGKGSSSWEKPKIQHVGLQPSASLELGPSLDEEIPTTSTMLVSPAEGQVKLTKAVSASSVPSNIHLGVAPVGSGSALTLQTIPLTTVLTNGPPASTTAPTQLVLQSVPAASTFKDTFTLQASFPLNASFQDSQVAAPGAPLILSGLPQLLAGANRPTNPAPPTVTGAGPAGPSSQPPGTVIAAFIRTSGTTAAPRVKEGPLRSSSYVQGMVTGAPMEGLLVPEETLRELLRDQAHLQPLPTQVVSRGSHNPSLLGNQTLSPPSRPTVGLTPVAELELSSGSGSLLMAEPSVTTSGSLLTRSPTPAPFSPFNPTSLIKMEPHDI
# Method in brief: as §1
# [6] = target: T3, ELK4 (Homo sapiens, UniProt P28324-2 1-405); details: protein: recombinant; tags: N-terminal GST; dsDNA, one strand shown
# T3 sequence: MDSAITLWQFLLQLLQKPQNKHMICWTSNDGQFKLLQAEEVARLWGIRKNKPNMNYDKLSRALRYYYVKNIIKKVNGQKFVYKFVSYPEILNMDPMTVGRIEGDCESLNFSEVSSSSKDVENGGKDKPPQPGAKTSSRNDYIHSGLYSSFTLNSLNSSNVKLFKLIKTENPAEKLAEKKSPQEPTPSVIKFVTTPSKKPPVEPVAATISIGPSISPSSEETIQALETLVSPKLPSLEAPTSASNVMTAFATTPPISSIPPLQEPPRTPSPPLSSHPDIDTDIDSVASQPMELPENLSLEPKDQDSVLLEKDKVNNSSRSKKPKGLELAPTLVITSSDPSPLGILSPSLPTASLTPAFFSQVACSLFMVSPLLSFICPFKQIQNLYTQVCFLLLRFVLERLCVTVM
# Method in brief: as §1
# [7] = target: T4, ETV2 (Homo sapiens, UniProt O00321 1-342); details: protein: recombinant; tags: N-terminal GST; dsDNA, one strand shown
# T4 sequence: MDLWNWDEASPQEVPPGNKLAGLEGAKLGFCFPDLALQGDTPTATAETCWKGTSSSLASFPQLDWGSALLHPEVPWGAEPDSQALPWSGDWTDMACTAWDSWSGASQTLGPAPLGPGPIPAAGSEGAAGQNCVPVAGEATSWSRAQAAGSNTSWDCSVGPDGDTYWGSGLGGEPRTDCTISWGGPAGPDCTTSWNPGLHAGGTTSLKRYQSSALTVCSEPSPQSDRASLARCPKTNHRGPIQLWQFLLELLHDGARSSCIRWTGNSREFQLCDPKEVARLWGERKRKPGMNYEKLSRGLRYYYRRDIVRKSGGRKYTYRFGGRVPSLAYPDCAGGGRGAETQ
# Method in brief: as §1
# [8] = target: T5, ELF3 (Homo sapiens, UniProt P78545 1-371); details: protein: recombinant; tags: N-terminal GST; dsDNA, one strand shown
# T5 sequence: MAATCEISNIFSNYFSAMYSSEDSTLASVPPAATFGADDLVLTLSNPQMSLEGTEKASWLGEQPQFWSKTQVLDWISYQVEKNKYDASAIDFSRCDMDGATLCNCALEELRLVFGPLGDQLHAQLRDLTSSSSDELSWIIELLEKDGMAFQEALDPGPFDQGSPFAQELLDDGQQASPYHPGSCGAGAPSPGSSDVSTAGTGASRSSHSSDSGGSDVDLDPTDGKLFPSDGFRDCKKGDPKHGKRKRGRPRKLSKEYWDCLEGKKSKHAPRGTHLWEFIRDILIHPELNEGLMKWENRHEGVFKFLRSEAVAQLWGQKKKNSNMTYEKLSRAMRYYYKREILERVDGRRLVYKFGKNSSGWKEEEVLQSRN
# Method in brief: as §1
# [9] = target: CRX (Homo sapiens, UniProt O43186 1-299); details: protein: recombinant; tags: N-terminal GST; dsDNA, one strand shown
# Chain of CRX (O43186 whole entry): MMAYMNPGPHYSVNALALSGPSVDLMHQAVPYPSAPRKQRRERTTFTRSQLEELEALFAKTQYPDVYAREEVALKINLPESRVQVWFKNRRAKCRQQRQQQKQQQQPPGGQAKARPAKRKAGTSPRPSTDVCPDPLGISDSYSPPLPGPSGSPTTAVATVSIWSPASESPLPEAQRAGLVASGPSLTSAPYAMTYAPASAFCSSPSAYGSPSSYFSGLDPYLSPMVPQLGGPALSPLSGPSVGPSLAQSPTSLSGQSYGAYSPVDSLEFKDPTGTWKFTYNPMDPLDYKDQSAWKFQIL
# Method in brief: as §1
# [10] = target: ETV1 (Homo sapiens, UniProt P50549 1-477); details: protein: recombinant; tags: N-terminal GST; dsDNA, one strand shown
# Chain of ETV1 (P50549 whole entry): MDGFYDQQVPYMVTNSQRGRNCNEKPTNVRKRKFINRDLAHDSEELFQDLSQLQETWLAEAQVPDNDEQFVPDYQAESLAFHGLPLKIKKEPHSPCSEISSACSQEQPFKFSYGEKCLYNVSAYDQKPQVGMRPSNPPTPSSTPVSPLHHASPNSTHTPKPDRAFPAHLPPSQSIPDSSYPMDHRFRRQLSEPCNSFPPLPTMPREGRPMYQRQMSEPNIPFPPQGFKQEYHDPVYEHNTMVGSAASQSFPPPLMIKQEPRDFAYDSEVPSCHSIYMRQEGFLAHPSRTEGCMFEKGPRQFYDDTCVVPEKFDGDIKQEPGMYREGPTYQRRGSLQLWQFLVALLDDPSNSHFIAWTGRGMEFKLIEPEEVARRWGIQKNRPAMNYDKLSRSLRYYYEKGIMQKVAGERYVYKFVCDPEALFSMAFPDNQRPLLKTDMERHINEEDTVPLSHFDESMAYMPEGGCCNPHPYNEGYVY
# Method in brief: as §1
# [11] = target: T6, ERF (Homo sapiens, UniProt P50548 1-548); details: protein: recombinant; tags: N-terminal GST; dsDNA, one strand shown
# T6 sequence: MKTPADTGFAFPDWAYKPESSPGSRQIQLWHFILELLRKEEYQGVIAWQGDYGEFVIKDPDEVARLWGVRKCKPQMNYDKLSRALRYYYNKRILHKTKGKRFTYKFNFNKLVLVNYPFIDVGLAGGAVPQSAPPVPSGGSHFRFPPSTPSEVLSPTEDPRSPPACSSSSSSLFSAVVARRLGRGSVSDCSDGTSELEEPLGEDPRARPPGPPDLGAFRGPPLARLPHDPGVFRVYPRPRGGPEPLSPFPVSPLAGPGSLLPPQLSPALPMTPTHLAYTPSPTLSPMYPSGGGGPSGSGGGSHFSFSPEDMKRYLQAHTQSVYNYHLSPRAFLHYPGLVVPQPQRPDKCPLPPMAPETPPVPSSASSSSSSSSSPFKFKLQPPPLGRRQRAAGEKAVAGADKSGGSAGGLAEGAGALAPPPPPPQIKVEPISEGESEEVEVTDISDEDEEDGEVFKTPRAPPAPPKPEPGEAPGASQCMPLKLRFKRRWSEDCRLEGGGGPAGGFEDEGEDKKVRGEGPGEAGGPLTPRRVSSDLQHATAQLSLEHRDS
# Method in brief: as §1
# [12] = target: T7, ETV3L (Homo sapiens, UniProt Q6ZN32 1-361); details: protein: recombinant; tags: N-terminal GST; dsDNA, one strand shown
# T7 sequence: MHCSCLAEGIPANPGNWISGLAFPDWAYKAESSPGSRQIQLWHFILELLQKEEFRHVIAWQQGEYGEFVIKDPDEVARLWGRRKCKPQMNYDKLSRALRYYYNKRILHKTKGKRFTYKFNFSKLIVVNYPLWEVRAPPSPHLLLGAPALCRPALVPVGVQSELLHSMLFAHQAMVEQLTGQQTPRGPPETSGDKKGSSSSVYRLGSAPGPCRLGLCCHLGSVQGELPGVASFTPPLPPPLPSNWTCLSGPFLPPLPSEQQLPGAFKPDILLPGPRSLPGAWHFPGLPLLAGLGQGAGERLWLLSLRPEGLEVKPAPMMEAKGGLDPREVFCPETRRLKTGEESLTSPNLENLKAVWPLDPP
# Method in brief: as §1
# [13] = target: T8, ETS2 (Homo sapiens, UniProt P15036 1-469); details: protein: recombinant; tags: N-terminal GST; dsDNA, one strand shown
# T8 sequence: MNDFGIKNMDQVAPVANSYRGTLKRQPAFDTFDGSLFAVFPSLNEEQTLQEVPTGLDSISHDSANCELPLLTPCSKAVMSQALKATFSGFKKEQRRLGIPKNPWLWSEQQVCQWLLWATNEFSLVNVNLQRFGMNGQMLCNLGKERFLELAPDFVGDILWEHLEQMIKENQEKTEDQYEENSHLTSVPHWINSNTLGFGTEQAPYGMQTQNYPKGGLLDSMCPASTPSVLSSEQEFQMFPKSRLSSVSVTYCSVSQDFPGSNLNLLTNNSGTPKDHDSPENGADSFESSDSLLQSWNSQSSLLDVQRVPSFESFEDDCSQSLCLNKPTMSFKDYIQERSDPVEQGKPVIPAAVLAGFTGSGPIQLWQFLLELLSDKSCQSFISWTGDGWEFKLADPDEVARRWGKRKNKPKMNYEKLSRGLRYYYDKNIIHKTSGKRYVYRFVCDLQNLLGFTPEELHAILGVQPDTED
# Method in brief: as §1
# [14] = target: T9, SPDEF (Homo sapiens, UniProt O95238 1-335); details: protein: recombinant; tags: N-terminal GST; dsDNA, one strand shown
# T9 sequence: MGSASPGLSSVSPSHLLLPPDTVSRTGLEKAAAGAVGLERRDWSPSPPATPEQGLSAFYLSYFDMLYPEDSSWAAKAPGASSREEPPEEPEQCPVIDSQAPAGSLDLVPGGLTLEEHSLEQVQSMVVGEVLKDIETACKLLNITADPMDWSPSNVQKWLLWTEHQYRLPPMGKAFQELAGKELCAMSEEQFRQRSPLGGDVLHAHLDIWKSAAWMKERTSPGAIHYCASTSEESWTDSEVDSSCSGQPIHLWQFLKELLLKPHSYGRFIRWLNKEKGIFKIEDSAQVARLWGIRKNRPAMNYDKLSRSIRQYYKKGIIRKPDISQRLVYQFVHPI
# Method in brief: as §1
# [15] = target: T10, ETV7 (Homo sapiens, UniProt Q9Y603 1-341); details: protein: recombinant; tags: N-terminal GST; dsDNA, one strand shown
# T10 sequence: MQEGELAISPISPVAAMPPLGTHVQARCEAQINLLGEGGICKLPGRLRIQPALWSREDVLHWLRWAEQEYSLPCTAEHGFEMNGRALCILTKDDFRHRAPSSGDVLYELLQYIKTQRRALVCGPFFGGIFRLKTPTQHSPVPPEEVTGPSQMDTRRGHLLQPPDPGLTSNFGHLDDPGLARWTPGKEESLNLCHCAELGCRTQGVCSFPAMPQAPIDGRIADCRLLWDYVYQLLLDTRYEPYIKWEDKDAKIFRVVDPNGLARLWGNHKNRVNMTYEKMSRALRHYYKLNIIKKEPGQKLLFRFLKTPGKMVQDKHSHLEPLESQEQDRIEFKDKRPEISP
# Method in brief: as §1
# [16] = target: T11, ELF5 (Homo sapiens, UniProt Q9UKW6-2 1-255); details: protein: recombinant; tags: N-terminal GST; dsDNA, one strand shown
# T11 sequence: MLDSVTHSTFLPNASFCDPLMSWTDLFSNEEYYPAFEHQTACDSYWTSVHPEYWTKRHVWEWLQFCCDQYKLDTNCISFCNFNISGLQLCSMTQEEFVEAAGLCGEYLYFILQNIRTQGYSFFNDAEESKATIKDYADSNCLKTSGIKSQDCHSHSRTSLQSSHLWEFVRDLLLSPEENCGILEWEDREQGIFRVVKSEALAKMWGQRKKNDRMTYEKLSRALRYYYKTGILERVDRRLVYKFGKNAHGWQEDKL
# Method in brief: as §1
# [17] = target: T12, ETV3 (Homo sapiens, UniProt P41162-2 1-143); details: protein: recombinant; tags: N-terminal GST; dsDNA, one strand shown
# T12 sequence: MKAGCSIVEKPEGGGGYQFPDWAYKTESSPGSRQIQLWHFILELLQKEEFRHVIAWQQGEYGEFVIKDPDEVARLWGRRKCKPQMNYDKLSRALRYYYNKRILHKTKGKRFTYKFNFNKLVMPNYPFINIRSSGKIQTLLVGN
# Method in brief: as §1
# [18] = target: ETV6 (Homo sapiens, UniProt P41212 1-452); details: protein: recombinant; tags: N-terminal GST; dsDNA, one strand shown
# Chain of ETV6 (P41212 whole entry): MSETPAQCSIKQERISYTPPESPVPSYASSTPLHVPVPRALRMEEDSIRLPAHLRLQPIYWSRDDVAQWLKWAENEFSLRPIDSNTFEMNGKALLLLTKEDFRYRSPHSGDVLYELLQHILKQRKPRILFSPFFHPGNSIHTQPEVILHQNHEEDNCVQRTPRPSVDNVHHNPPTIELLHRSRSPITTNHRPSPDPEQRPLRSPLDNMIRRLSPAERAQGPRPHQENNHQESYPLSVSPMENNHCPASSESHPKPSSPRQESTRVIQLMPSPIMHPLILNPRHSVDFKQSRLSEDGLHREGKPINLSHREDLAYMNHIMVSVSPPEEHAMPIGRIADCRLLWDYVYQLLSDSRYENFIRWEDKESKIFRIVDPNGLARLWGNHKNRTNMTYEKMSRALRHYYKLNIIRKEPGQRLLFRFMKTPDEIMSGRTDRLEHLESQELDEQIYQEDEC
# Method in brief: as §1
sequence,measurement,setting,value
TATAAG,binding signal,[1],"1.05 fold enrichment (6-mer frequency, TF over GST control)"
same,binding signal,[2],"1.12 fold enrichment (6-mer frequency, TF over GST control)"
same,binding signal,[3],"1.51 fold enrichment (6-mer frequency, TF over GST control)"
same,binding signal,[4],"1.1 fold enrichment (6-mer frequency, TF over GST control)"
same,binding signal,[5],"1.15 fold enrichment (6-mer frequency, TF over GST control)"
same,binding signal,[6],"1.08 fold enrichment (6-mer frequency, TF over GST control)"
same,binding signal,[7],"1.22 fold enrichment (6-mer frequency, TF over GST control)"
same,binding signal,[8],"1.23 fold enrichment (6-mer frequency, TF over GST control)"
same,binding signal,[9],"2.08 fold enrichment (6-mer frequency, TF over GST control)"
same,binding signal,[10],"1.15 fold enrichment (6-mer frequency, TF over GST control)"
same,binding signal,[11],"1.2 fold enrichment (6-mer frequency, TF over GST control)"
same,binding signal,[12],"1.21 fold enrichment (6-mer frequency, TF over GST control)"
same,binding signal,[13],"1.17 fold enrichment (6-mer frequency, TF over GST control)"
same,binding signal,[14],"1.2 fold enrichment (6-mer frequency, TF over GST control)"
same,binding signal,[15],"1.18 fold enrichment (6-mer frequency, TF over GST control)"
same,binding signal,[16],"1.16 fold enrichment (6-mer frequency, TF over GST control)"
same,binding signal,[17],"1.15 fold enrichment (6-mer frequency, TF over GST control)"
same,binding signal,[18],"1.19 fold enrichment (6-mer frequency, TF over GST control)"
